PLK1 PBD inh: inhibitors of human Plk1 polo box domain binding; P53350; Plk1 PBD phosphopeptide binding, fluorescence polarization; inhibition, %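 (tested at about 20 µM)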; 97,000 compounds, 0.13% hits; AID 693; in the data active = inhibition above about 34%, passing the limit was not always enough
Target sequence (P53350 whole entry, looked up, the tested form may be a part): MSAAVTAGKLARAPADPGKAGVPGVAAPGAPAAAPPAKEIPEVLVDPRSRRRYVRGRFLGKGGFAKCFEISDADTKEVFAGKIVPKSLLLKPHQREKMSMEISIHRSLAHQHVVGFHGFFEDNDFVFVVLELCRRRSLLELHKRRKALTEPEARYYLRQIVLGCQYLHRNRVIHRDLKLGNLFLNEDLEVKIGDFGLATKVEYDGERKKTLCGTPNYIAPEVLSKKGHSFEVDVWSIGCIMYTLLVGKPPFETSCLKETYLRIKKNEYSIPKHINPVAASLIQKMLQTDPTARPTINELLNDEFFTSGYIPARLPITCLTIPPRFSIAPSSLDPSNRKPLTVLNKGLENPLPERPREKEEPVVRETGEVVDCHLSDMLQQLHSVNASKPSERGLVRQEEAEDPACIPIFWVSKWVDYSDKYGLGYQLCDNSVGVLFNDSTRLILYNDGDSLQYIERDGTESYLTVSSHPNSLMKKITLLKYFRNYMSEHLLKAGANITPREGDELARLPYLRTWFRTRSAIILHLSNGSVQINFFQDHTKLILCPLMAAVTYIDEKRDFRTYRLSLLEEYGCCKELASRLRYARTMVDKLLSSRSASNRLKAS
CYP2C9 inh: human CYP2C9 inhibition; inhibition, % at 5 µM; P11712; AID 777; 96,000 compounds, 20% hits; CYP2C9 Supersomes, luciferin-H conversion, luminescence;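 active = blocking of liver enzyme CYP2C9 beyond about 50% at 5 µM, limit read from the data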
CYP2C19 act: cytochrome P450 2C19 (human) activation. 96,000 tested, under 10 active. activation factor at 5 µM. recombinant CYP2C19, luciferin-H EGE luminescence; active compounds read high; 0 = fully inhibited enzyme, 1 = untreated enzyme. P33261;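 active = activation factor of at least 2 at 5 µM in the primary screen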
CYP2C9 activ: increases human cytochrome P450 2C9 activity; P11712; recombinant CYP2C9, luciferin-H conversion, luminescence; active compounds read high; factor 1 = untreated enzyme, 0 = blocked; activation factor at 5 µM; 96,000 compounds, 1.4% hits;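 active = activation factor of 2 or more for CYP2C9 at a 5 µM dose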
CYP2C19 inhib: inhibitors of human CYP2C19 | CYP2C19 Supersomes, luciferin-H EGE luminescence, 30 min | P33261 | 96,000 compounds, 21% hits | AID 778 | inhibition, % at 5 µM;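 active = CYP2C19 inhibition above a set limit at 5 µM in the primary screen, cut at about 50% in these data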
PLK1 kinase inh: PLK1 (human) kinase inhibition; P53350; recombinant PLK1 kinase, TR-FRET peptide phosphorylation; inhibition, % at 10 µM; 97,000 compounds, 0.53% hits; AID 619;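 active = inhibition of 50% or more in the single-concentration screen; inactive = inhibition below 50%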
Large screens that a line does not name were inactive. This is a sample that favours compounds with a hit; in the whole collection about 28% have one here.

C=CCNC(=O)C1CCN(c2c([N+](=O)[O-])cc(C(F)(F)F)cc2[N+](=O)[O-])CC1	none
COc1ccc2c(c1)Cc1sc(NC(=O)c3cccs3)nc1-2	CYP2C9 inh 84.8, CYP2C19 inhib 70.5
CCn1cc(Br)c(C(=O)Nc2cccc(Cl)c2)n1	CYP2C9 inh 66, CYP2C19 inhib 94
CCCc1[nH]nc2c1C(c1ccc(OC)cc1OC)C(C#N)=C(N)O2 (stereo not given)	none
CCOC(=O)CSc1nc2ccc(N3CCOCC3)cc2c(=O)n1Cc1ccccc1	CYP2C9 inh 83, CYP2C19 inhib 76
CCCS/C(N)=N/N=C/c1ccccc1O	CYP2C9 inh 59, CYP2C19 inhib 79
O=C(CN1C(=O)c2ccccc2C1=O)Nc1sc2c(c1C(=O)NCC1CCCO1)CCC2 (stereo not given)	none
CCn1c(SCC(=O)NCCc2ccccc2)nnc1-c1cccs1	none
CCC(C)Nc1nc(CN2CCOCC2)nc2sc3c(c12)CCC3 (stereo not given)	none
CCOC(=O)c1nn(-c2ccccc2)c(C)c1C(C)=O	CYP2C19 inhib 100
O=C(CN(Cc1ccccc1)C(=O)c1ccco1)NCc1ccc(F)cc1	CYP2C19 inhib 83.5
COc1ccc(S(=O)(=O)Nc2cc(C)cc(C)n2)c2ccccc12	none
COc1ccc(OC)c(C2CC(=O)N3CN(c4cccc(Cl)c4)CSC3=C2C#N)c1 (stereo not given)	CYP2C9 inh 90, CYP2C19 inhib 70
CC(C)NS(=O)(=O)c1ccc(OCC(=O)Nc2ccc3c(c2)OCO3)c(Cl)c1	none
COc1cccc(CNC(=O)c2ccccc2N)c1	CYP2C19 inhib 78.2
CC12CCC(C(=O)Nc3ncc([N+](=O)[O-])s3)(OC1=O)C2(C)C (stereo not given)	none
Nn1c(SCC(=O)NCc2ccccc2)nnc1C1CC1	none
CCC(C)(C(=O)NC1CCCCC1)N(C(=O)C1CCC(=O)N1)c1ccccc1 (stereo not given)	none
Cc1cc(NC(=O)CN2CC(C)OC(C)C2)n(-c2nc3ccccc3s2)n1 (stereo not given)	CYP2C9 inh 56, CYP2C19 inhib 57
c1ccc(N2CCN(c3ccc4nncn4n3)CC2)nc1	CYP2C9 inh 78.6, CYP2C19 inhib 89.1
Cc1cccc(N2CCN(c3nnnn3-c3ccccc3)CC2C)c1 (stereo not given)	CYP2C9 inh 88, CYP2C19 inhib 100
COC(=O)c1cccnc1NC(=S)NNC(=O)c1ccccc1	none
COC(=O)c1nc2n(n1)C(c1ccc(OC)c(OC)c1OC)C1=C(CCCC1=O)N2 (stereo not given)	none (no result: PLK1 PBD inh, PLK1 kinase inh)
N#Cc1ccc(OCc2nnc(SCC(=O)N3CCCc4ccccc43)n2-c2ccccc2)cc1	CYP2C9 inh 87, CYP2C19 inhib 85
Cc1ccc(S(=O)(=O)/C(C#N)=C/c2c[nH]c3ccccc23)cc1	CYP2C9 activ 2.1
Cc1ccc(S(=O)(=O)Cc2ccc(C(=O)N3CCN(c4ccccn4)CC3)o2)cc1	CYP2C9 inh 70
CCn1c(SCC(=O)Nc2ccccc2-c2ccccc2)nnc1-c1ccoc1C	CYP2C9 inh 86, CYP2C19 inhib 80 (no result: PLK1 PBD inh, PLK1 kinase inh)
C=CCn1c(SCC(=O)NCCc2ccccc2)nnc1C(C)NC(=O)c1cccs1 (stereo not given)	none (no result: CYP2C9 inh, CYP2C19 act, CYP2C9 activ, CYP2C19 inhib)
O=C(NC1CCCCC1)C(c1cccnc1)N(C(=O)c1csnn1)C1CCCC1 (stereo not given)	none (no result: CYP2C9 inh, CYP2C19 act, CYP2C9 activ, CYP2C19 inhib)
COc1ccc(NC(=O)c2cc(C(C)C)on2)c(OC)c1	CYP2C9 activ 2.8
CCOc1ccc(C2C(C(=O)OC)=C(C)N=C3SCCC(=O)N32)cc1OCC (stereo not given)	none
Cc1ccc(CCNC(=O)C2CCCN(c3nc4ccccc4o3)C2)cc1 (stereo not given)	CYP2C9 inh 50.4, CYP2C19 inhib 60.9
CCCNC(=O)c1c(C)cc(=O)oc1C	none
CCOCCn1c(SCCc2ccccc2)nc2c1c(=O)[nH]c(=O)n2C	CYP2C9 inh 73.5 (no result: PLK1 PBD inh, PLK1 kinase inh)
Cc1ccc(OCCn2cc(Br)c(=O)[nH]c2=O)cc1	none
COCCNC(=O)CSc1nc2ccccc2c(=O)n1CC1CCCO1 (stereo not given)	none
COCCOc1cc(-n2ccnc2SC)c(Cl)cc1Cl	CYP2C19 inhib 68
COc1ccc(CC(=O)Nc2c3c(nn2-c2cccc(C)c2C)CS(=O)C3)cc1OC (stereo not given)	CYP2C19 inhib 79
O=C(NCc1ccc(N2CCCC2=O)cc1)Nc1cccc(Cl)c1	CYP2C9 inh 72, CYP2C19 inhib 59
CC1=C(C(=O)Nc2ccc(Br)cc2)C(c2ccco2)NC(=O)N1 (stereo not given)	none
N=c1n(Cc2ccccc2)c2ccccc2n1CC(O)COc1ccccc1 (stereo not given)	none
NC(=O)SCC(=O)Nc1ccc(Cl)c(Cl)c1	CYP2C9 inh 74
COc1ccc2[nH]c(=O)c(CN(C)C(=O)c3ccncc3)cc2c1	CYP2C9 inh 60, CYP2C19 inhib 92
O=C1CN(C(=O)COc2ncnc3ccccc23)c2ccccc2N1	none
c1ccc2c(c1)Cc1cc(CN3CCOCC3)ccc1-2	CYP2C19 inhib 62
COC(=O)C1=C(C)NC2=C(C(=O)CCC2)C1c1cn(Cc2ccc(Cl)cc2Cl)nc1-c1ccccc1 (stereo not given)	CYP2C9 inh 73.0, CYP2C19 inhib 52.8
CCOC(=O)c1cc(C)n(S(=O)(=O)c2ccc(C)cc2)c1C	none
C=CCCC(=O)Nc1nc(C)c(-c2csc(Nc3ccccc3OC)n2)s1	CYP2C9 inh 57.1
CCOC(=O)C1C(C)N=C2SCC(=O)N2C1c1cccc(Br)c1 (stereo not given)	CYP2C9 inh 85.0, CYP2C19 inhib 85.3 (no result: PLK1 PBD inh, PLK1 kinase inh)
CCN1CCN(c2nc3c(C)cccn3c(=O)c2/C=C(\C#N)S(=O)(=O)c2ccccc2)CC1	CYP2C9 inh 90.2
CCOc1ccc2oc(-c3ccccc3)c(C(=O)O)c2c1	none
Cc1[nH]nc2c1C1(CCN(C(=O)c3ccccc3)CC1)C(C#N)=C(N)O2	none
CCOc1ccc(C)cc1S(=O)(=O)Nc1ccc(Cl)cn1	none
O=C1C(=O)N(Cc2cccnc2)C(c2ccccn2)/C1=C(/O)c1ccc(Br)cc1 (stereo not given)	CYP2C9 inh 86
CCN(Cc1ccncc1)C(=O)c1cccs1	none
Cc1csc(SCC(=O)c2c(N)n(CC(C)C)c(=O)n(C)c2=O)n1	none
COc1ccc(CCC(=O)NCCc2cn3c(C)csc3n2)cc1	CYP2C19 inhib 53
COc1ccc(CNC(=O)CN(CC2CCCO2)C(=O)CNS(=O)(=O)c2ccc(C)cc2)cc1 (stereo not given)	none
CCN(C1CCCCC1)S(=O)(=O)c1ccc(S(=O)(=O)N(CC(=O)Nc2ccccc2)C2CC2)cc1	CYP2C9 inh 68
CCN(CCNC(=O)c1ccc2nc(-c3ccccc3NC(C)=O)c(=O)[nH]c2c1)c1ccccc1	none
CCC(CC)C(=O)Nc1cccc(S(=O)(=O)c2cccc(NC(=O)C(CC)CC)c2)c1	none
CCOC(=O)C1C(=O)N(C(=O)c2cncc(Br)c2)CC1c1ccccc1 (stereo not given)	CYP2C19 inhib 84
CCOCCOC(=O)C1=C(C)N(C)C(=O)NC1c1cc(Cl)c(O)c(OC)c1 (stereo not given)	none
Cc1ccc(C(=O)/C=C/c2cn(CN3CCN(C)CC3)c3ccccc23)cc1	CYP2C9 inh 79
Cc1n[nH]c(C)c1S(=O)(=O)N(CC(=O)Nc1ccc2c(c1)OCCO2)c1ccc(C(C)C)cc1	CYP2C9 inh 67.5
Clc1ccc(-n2c(SCc3nc4ccccc4[nH]3)nnc2-c2ccncc2)cc1	CYP2C9 inh 84.3, CYP2C19 inhib 98.7
O=C(NC1CCCCC1)C(c1ccc2ncccc2c1)N(Cc1cccs1)C(=O)c1cccs1 (stereo not given)	CYP2C9 inh 59.3, CYP2C19 inhib 60.0

Screening results: PubChem, several laboratories
